Measurements from ChEMBL document CHEMBL2218924, “A broad activity screen in support of a chemogenomic map for kinase signalling research and drug discovery” (Biochem J, 2013).

Legend:
[1] = target: T1, Testis-specific serine/threonine-protein kinase 2 (Homo sapiens) (UniProt Q96PF2); details: at 1 µM
T1 sequence (whole entry): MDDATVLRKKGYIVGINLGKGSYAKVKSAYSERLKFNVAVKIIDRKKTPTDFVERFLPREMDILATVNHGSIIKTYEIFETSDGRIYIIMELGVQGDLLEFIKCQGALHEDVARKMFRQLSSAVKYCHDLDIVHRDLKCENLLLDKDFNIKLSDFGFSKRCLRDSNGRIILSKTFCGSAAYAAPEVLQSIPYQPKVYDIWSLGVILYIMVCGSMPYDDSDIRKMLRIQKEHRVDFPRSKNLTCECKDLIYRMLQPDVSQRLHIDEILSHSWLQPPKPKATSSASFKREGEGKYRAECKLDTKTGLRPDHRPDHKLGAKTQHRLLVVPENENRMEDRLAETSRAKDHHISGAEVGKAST

[2] = target: T2, Tyrosine-protein kinase Mer (Homo sapiens) (UniProt Q12866); details: at 1 µM
T2 sequence (whole entry): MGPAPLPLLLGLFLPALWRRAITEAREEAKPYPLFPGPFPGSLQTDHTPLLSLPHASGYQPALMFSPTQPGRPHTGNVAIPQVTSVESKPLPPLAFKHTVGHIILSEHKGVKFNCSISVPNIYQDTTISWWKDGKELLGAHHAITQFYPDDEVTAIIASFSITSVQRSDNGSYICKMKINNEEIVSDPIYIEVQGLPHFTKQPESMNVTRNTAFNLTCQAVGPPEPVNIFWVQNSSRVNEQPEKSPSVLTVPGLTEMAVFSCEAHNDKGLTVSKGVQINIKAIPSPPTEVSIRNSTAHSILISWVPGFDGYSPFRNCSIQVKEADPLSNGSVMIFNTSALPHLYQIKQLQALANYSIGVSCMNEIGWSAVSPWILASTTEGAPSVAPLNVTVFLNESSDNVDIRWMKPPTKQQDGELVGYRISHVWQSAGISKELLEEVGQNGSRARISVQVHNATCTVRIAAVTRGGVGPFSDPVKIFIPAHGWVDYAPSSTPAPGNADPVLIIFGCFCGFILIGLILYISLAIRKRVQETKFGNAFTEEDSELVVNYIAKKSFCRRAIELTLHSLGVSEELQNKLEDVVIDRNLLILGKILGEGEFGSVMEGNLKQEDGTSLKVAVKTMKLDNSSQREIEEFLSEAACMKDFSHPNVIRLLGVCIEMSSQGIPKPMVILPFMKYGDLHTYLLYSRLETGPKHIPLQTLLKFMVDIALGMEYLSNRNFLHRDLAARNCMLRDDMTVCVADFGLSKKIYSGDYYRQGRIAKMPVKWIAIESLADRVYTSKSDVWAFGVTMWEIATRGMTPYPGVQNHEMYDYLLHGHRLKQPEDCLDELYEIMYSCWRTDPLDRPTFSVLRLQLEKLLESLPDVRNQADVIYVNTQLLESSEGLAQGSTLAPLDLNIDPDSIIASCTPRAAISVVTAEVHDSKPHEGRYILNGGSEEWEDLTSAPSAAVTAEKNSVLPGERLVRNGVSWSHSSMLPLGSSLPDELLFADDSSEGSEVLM

[3] = target: T2, Tyrosine-protein kinase Mer (Homo sapiens); details: at 10 µM
[4] = target: MAP kinase-interacting serine/threonine-protein kinase 2 (Homo sapiens) (UniProt Q9HBH9); details: at 1 µM
Sequence of MAP kinase-interacting serine/threonine-protein kinase 2 (Homo sapiens) (Q9HBH9 whole entry, looked up): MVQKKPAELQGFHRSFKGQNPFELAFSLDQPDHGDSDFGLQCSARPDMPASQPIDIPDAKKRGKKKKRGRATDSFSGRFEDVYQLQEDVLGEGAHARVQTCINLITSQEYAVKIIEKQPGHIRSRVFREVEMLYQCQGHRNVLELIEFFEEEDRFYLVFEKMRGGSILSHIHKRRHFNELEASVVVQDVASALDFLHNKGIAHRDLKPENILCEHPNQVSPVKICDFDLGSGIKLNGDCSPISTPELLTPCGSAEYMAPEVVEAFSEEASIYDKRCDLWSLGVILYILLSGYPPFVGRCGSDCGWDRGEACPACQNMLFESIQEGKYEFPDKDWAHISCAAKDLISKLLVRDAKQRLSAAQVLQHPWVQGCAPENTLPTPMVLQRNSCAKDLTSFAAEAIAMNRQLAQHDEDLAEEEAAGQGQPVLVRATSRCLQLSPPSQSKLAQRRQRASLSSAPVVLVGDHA

[5] = target: MAP kinase-interacting serine/threonine-protein kinase 2 (Homo sapiens) (UniProt Q9HBH9); details: at 10 µM
[6] = target: T3, Serine/threonine-protein kinase Nek11 (Homo sapiens) (UniProt Q8NG66); details: at 1 µM
T3 sequence (whole entry): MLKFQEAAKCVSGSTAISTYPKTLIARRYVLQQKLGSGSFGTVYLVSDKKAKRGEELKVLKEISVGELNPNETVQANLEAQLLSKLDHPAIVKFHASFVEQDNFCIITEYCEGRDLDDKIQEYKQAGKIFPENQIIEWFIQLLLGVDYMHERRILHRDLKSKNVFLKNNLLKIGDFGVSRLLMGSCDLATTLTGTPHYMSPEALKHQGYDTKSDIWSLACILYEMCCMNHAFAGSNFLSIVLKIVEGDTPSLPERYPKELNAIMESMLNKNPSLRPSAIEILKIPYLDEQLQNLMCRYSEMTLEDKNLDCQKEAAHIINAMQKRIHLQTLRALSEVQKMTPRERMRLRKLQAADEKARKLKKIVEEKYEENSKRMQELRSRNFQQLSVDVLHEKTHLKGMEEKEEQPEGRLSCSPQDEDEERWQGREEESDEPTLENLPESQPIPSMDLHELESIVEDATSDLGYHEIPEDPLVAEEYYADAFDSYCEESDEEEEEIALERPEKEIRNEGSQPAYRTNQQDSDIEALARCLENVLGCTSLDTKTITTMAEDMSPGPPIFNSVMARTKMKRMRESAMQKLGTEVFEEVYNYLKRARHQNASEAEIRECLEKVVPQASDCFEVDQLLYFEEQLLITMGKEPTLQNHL

[7] = target: T3, Serine/threonine-protein kinase Nek11 (Homo sapiens); details: at 10 µM
[8] = target: Serine/threonine-protein kinase tousled-like 2 (Homo sapiens) (UniProt Q86UE8); details: at 1 µM
Sequence of Serine/threonine-protein kinase tousled-like 2 (Homo sapiens) (Q86UE8 whole entry, looked up): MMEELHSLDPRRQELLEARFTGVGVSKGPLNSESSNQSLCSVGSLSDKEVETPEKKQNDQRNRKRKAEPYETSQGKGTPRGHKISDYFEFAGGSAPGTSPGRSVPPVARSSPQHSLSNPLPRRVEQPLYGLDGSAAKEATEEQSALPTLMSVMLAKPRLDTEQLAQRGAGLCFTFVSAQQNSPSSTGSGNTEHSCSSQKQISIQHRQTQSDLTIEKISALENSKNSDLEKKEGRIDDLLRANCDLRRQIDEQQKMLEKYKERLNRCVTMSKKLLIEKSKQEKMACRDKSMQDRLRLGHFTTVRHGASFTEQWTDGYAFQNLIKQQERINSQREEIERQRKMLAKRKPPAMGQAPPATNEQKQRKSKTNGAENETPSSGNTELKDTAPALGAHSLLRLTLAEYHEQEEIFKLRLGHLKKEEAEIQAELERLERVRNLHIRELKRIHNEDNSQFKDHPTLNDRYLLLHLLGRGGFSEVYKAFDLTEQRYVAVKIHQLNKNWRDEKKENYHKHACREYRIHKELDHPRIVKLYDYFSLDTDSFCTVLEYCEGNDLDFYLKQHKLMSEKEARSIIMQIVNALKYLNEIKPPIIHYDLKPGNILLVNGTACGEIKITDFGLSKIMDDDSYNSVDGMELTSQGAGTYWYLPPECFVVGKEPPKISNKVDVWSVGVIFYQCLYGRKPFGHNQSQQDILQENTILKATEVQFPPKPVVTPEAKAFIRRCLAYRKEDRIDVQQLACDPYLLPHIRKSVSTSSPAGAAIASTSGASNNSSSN

[9] = target: Serine/threonine-protein kinase tousled-like 2 (Homo sapiens) (UniProt Q86UE8); details: at 10 µM
[10] = target: T4, Testis-specific serine/threonine-protein kinase 1 (Homo sapiens) (UniProt Q9BXA7); details: at 1 µM
T4 sequence (whole entry): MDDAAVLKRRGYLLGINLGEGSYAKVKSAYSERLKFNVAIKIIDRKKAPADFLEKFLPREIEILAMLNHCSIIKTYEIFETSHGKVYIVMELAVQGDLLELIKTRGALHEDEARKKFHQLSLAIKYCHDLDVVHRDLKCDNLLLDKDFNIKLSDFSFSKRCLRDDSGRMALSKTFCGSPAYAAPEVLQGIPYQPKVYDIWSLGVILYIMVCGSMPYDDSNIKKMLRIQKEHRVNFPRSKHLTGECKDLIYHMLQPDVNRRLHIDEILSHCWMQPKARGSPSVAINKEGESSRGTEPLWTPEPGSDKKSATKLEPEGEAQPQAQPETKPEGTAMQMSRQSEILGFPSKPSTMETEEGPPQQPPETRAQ

[11] = target: T4, Testis-specific serine/threonine-protein kinase 1 (Homo sapiens); details: at 10 µM
[12] = target: T1, Testis-specific serine/threonine-protein kinase 2 (Homo sapiens); details: at 10 µM
[13] = target: Hepatocyte growth factor receptor (Homo sapiens) (UniProt P08581); details: at 1 µM
Sequence of Hepatocyte growth factor receptor (Homo sapiens) (P08581 whole entry): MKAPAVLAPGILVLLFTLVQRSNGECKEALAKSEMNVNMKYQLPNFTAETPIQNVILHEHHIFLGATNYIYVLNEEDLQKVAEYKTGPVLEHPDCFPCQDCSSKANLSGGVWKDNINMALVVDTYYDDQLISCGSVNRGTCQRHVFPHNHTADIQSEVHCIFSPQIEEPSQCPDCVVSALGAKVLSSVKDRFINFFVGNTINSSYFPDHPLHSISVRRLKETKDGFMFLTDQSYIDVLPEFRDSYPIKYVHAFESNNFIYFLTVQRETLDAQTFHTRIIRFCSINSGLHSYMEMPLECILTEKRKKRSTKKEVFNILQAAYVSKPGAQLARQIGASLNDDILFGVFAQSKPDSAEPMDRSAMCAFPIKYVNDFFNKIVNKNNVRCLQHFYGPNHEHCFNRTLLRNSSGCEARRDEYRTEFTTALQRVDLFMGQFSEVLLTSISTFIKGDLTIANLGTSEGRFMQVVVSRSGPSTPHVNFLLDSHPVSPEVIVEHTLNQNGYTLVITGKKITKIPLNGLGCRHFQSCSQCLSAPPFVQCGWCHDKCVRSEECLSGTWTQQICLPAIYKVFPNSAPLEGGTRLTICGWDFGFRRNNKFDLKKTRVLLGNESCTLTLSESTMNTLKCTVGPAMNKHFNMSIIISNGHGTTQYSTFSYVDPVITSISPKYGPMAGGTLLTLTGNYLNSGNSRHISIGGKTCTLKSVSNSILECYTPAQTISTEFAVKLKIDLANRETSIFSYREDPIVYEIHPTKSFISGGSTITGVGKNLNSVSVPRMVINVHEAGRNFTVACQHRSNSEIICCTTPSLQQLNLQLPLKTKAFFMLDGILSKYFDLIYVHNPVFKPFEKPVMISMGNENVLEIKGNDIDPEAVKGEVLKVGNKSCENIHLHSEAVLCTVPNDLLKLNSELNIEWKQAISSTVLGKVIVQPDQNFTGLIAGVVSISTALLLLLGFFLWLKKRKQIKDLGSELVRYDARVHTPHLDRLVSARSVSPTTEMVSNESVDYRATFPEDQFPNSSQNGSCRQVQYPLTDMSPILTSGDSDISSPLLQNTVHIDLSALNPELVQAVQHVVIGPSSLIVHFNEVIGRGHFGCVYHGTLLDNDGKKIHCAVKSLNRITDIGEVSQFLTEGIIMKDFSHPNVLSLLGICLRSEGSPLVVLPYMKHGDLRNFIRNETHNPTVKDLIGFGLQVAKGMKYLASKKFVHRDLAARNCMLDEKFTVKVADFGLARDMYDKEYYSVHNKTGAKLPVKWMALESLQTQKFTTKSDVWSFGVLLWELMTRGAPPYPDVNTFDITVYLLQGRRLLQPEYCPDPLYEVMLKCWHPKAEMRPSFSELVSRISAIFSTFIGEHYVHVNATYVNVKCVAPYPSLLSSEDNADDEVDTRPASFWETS

[14] = target: Hepatocyte growth factor receptor (Homo sapiens) (UniProt P08581); details: at 10 µM
[15] = target: T5, Muscle, skeletal receptor tyrosine-protein kinase (Homo sapiens) (UniProt O15146); details: at 10 µM
T5 sequence (whole entry): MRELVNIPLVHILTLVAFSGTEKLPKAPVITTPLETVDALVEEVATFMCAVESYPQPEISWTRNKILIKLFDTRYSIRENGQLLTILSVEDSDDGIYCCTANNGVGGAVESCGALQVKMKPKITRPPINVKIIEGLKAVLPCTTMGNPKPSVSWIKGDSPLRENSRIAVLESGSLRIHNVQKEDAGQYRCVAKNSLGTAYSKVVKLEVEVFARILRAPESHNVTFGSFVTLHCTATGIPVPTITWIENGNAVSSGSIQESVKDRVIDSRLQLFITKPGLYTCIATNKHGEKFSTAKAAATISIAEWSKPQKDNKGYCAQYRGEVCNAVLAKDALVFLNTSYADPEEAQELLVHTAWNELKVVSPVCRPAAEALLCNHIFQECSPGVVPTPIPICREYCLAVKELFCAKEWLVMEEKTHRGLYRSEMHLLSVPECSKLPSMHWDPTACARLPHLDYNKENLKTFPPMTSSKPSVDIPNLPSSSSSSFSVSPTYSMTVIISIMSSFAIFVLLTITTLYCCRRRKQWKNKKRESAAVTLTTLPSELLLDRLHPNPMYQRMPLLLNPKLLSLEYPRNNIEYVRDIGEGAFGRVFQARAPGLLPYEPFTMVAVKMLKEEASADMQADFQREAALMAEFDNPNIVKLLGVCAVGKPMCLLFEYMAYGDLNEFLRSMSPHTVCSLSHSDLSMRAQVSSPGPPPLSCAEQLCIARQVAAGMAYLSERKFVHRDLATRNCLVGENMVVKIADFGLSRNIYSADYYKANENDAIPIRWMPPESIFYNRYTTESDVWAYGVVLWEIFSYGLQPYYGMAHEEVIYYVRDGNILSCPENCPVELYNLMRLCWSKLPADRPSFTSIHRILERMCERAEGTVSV

[16] = target: T6, Serine/threonine-protein kinase Nek2 (Homo sapiens) (UniProt P51955); details: at 1 µM
T6 sequence (whole entry): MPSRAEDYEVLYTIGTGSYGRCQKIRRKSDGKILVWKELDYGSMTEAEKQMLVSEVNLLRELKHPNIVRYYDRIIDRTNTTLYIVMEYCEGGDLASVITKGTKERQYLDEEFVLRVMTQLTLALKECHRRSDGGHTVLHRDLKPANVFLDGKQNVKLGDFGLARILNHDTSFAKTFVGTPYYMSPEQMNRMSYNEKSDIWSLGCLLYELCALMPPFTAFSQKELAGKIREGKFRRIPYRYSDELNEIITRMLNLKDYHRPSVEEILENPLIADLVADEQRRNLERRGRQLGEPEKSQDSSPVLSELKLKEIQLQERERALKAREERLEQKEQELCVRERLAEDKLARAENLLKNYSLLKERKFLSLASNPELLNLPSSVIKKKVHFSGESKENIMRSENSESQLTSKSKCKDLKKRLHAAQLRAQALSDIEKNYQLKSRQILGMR

[17] = target: T6, Serine/threonine-protein kinase Nek2 (Homo sapiens); details: at 10 µM
[18] = target: T7, Serine/threonine-protein kinase Nek3 (Homo sapiens) (UniProt P51956); details: at 1 µM
T7 sequence (whole entry): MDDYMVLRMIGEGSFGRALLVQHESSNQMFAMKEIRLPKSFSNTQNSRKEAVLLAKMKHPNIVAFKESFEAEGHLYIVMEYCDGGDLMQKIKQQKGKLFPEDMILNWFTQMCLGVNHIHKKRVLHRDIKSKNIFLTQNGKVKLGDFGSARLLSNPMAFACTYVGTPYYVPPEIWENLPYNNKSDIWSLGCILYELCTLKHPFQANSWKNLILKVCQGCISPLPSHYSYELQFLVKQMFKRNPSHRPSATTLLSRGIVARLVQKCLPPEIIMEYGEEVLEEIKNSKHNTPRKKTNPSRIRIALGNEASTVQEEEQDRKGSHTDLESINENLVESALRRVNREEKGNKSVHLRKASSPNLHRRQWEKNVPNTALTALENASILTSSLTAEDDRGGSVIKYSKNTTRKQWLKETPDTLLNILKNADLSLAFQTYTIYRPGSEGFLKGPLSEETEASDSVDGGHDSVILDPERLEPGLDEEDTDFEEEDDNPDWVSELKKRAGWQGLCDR

[19] = target: T7, Serine/threonine-protein kinase Nek3 (Homo sapiens); details: at 10 µM
[20] = target: T5, Muscle, skeletal receptor tyrosine-protein kinase (Homo sapiens); details: at 1 µM

Q: `Cc1ccc(NC2=CC(=O)c3sc(C)nc3C2=O)cc1` was tested. Which residual activity [1] did it give?
A: 93%

Q: How did the residual activity [2] turn out when `O=C1NC(=O)c2c1c1c3ccccc3n3c1c1c2c2ccccc2n1C1CCC3O1` was run?
A: 34%

Q: And the residual activity [3]?
A: 11%

Q: And the residual activity [4]?
A: 97%

Q: What about the residual activity [5] of the same molecule?
A: 95%

Q: What about the residual activity [6] of the same molecule?
A: 91%

Q: What about the residual activity [7] of the same molecule?
A: 87%

Q: What about the residual activity [8] of the same molecule?
A: 62%

Q: And the residual activity [9]?
A: 68%

Q: What about the residual activity [10] of the same molecule?
A: 92%

Q: And the residual activity [11]?
A: 70%

Q: What about the residual activity [1] of the same molecule?
A: 82%

Q: What about the residual activity [12] of the same molecule?
A: 96%

Q: `O=Nc1c(-c2c(O)[nH]c3ccccc23)[nH]c2ccccc12` was tested. Which residual activity [1] did it give?
A: 95%

Q: For `O=C(c1ccccc1)c1ccc(N2CCOCC2)cc1O`, which residual activity [1] is on record?
A: 87%

Q: For `COc1ccc2c(c[n+](C)c3c4cc5c(cc4ccc23)OCO5)c1OC`, which residual activity [13] is on record?
A: 94%

Q: And the residual activity [14]?
A: 85%

Q: What about the residual activity [5] of the same molecule?
A: 82%

Q: And the residual activity [15]?
A: 95%

Q: What about the residual activity [16] of the same molecule?
A: 76%

Q: And the residual activity [17]?
A: 68%

Q: And the residual activity [18]?
A: 110%

Q: What about the residual activity [19] of the same molecule?
A: 60%

Q: What about the residual activity [8] of the same molecule?
A: 95%

Q: And the residual activity [9]?
A: 92%

Q: With `O=C1c2ccccc2-c2nc3nnnn3nc21` as the molecule, how does the residual activity [2] read?
A: 124%

Q: And the residual activity [3]?
A: 103%

Q: What about the residual activity [13] of the same molecule?
A: 127%

Q: What about the residual activity [14] of the same molecule?
A: 133%

Q: And the residual activity [4]?
A: 100%

Q: What about the residual activity [5] of the same molecule?
A: 75%

Q: What about the residual activity [20] of the same molecule?
A: 131%

Q: What about the residual activity [15] of the same molecule?
A: 105%

Q: And the residual activity [18]?
A: 116%

Q: What about the residual activity [19] of the same molecule?
A: 102%

Q: What does the source list for `COc1cc(OC)c(/C=C2\C(=O)Nc3ccccc32)c(OC)c1`?
A: residual activity [2]: 95%; residual activity [3]: 93%; residual activity [13]: 103%; residual activity [14]: 94%; residual activity [4]: 99%; residual activity [5]: 96%; residual activity [20]: 88%; residual activity [15]: 78%; residual activity [6]: 43%; residual activity [7]: 61%; residual activity [16]: 90%; residual activity [17]: 91%; residual activity [18]: 80%; residual activity [19]: 96%; residual activity [8]: 91%; residual activity [9]: 85%; residual activity [10]: 92%; residual activity [11]: 91%; residual activity [1]: 102%; residual activity [12]: 99%

Q: `COc1ccc2c(c1)/C(=C/c1cnc[nH]1)C(=O)N2` was tested. Which residual activity [14] did it give?
A: 42%

Q: What about the residual activity [5] of the same molecule?
A: 40%

Q: What about the residual activity [20] of the same molecule?
A: 80%

Q: What about the residual activity [15] of the same molecule?
A: 27%

Q: And the residual activity [8]?
A: 63%

Q: What about the residual activity [9] of the same molecule?
A: 11%

Q: Which residual activity [1] does the source give for `O=C1NC(=O)/C(=C/c2ccc3c(c2)OC(F)(F)O3)S1` here?
A: 93%
